UDG counterscr: blocks uracil-DNA glycosylase in AID counter-screen; FRET deamination/UDG coupled assay, UDG read, 4 h; Potency, µM (doses to about 115 µM), for inactives: top-dose activity change, negative = inhibition, most hits filed as inhibitors; hit rate 0.14% among 91,000; note: nearly all actives have a fitted effect of over 65% in size
AID inhibitor: inhibitors of human activation induced cytidine deaminase. AID deamination FRET fluorescence, UDG-coupled, 4 h. hit rate 0.32% among 91,000. Potency, µM (doses to about 115 µM), hits mostly inhibitors. Q9GZX7. AID 1347428; note: nearly all actives have a fitted effect of over 25% in size
Target sequence (Q9GZX7 whole entry, looked up): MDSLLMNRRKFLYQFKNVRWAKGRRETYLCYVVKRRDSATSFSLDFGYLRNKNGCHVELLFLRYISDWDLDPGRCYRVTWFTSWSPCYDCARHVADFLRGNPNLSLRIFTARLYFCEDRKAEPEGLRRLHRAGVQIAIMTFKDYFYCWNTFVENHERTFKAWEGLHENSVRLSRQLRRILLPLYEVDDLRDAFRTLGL
The depositor's hits bear a star; i = inactive; ? = inconclusive; [ ] = another dose, or the depositor's remark. This is a sample that favours compounds with a hit; in the whole collection about 0.47% have one here. Calls come from the whole dose curve; as a rule, active = well fitted curve in the direction sought with a large enough effect; inconclusive = small, poorly fitted or top-dose-only effect, or another doubt; inactive = no such curve, though single readings can be large; an effect the other way counts as inactive or inconclusive. % is set by controls: 0 for no effect and ±100 for the full control effect; potency is the fitted concentration of half-maximal effect.

SMILES | UDG counterscr | AID inhibitor
Cc1nc(-c2ccc(F)cc2)sc1CCNC(=O)c1ccccc1 | 5% | i
COC(=O)c1sc(N2C(=O)C(=O)/C(=C(/O)c3ccc(C)c(F)c3)C2c2ccccc2F)nc1C (stereo unspecified) | -5% | 79µM*
CCc1ccc(C(=O)COC(=O)/C(=C\c2ccccc2)NC(C)=O)cc1 | -10% | i
COc1ccc2c(c1)Cc1sc(NC(=O)c3cccc(Br)c3)nc1-2 | -19% | 50µM*
O=C(NCc1cccs1)c1ccc2c(=O)n3nc(Nc4ccccc4)sc3nc2c1 | 0% | i
O=C(NCCCCCO)C1CCN(c2nc(Cl)nc3nc[nH]c23)CC1 | 89µM* | i
CCCCOc1ccc(CN2C(=O)C(=O)c3cc(C)ccc32)cc1OC | 38% | ?
Cc1sc(NC(=O)c2cccs2)c(C#N)c1C | 1% | i
CCN(CC(O)COCCC12CC3CC(CC(C3)C1)C2)C1CCCCC1 (stereo unspecified) | -1% | i
COc1ccc(-n2cc(-c3ccccc3)c3c(NC4CCCC4)ncnc32)cc1 | -8%[57.5 µM] | 35µM*
Cc1cc(C)cc(NC(=O)COCc2cc(-c3ccc4c(c3)OCO4)on2)c1 | 79µM* | ?
CCCCCCCCc1ccc(-c2ccc(CCCC)cc2)nc1 | -2% | i
COc1cccc(-c2nc(CS(=O)CC(=O)N3CCN(c4cccc(C(F)(F)F)c4)CC3)c(C)o2)c1 (stereo unspecified) | -14%[57.5 µM] | 45µM*
O=C(CCc1ncc(-c2ccccc2)o1)NCc1ccccc1Cl | -12% | i
CCn1cc(C(=O)NCCc2ccc(OC)c(OC)c2)c(=O)c2cc(S(=O)(=O)N3CCCCCC3)ccc21 | -15% | i
CCOc1ccc2nc(C)cc(Nc3ccccc3OCC)c2c1 | ? | 79µM*
CC(C)(C)CC(=O)Nc1cccc(C(=O)O)c1 | -9% | i
COc1cc(C2CC(=O)Nc3n[nH]c(Nc4ccccc4)c32)cc(OC)c1OC (stereo unspecified) | -2% | i
Cc1cc(C)cc(OCC(=O)N(Cc2cccs2)c2ccc(Cl)cc2)c1 | -5% | 22µM*
Cc1ccc(C2=NC(c3ccccc3)=Nc3ccc(Cl)cc3N2)cc1 | ? | i
Cc1cc(C)c(OCC(=O)N(Cc2ccco2)Cc2ccco2)c(C)c1 | -1%[57.5 µM] | 45µM*
CC(C)CCC(=O)N1CCN(Cc2ccco2)CC1 | -1% | i
Nc1nc2c(s1)C(c1cccc(OCc3cccc(F)c3)c1)CC(=O)N2 (stereo unspecified) | -13% | ?
COc1ccc(N2CCN(C(=O)c3cc4c(-c5ccccc5F)nn(C)c4s3)CC2)cc1 | -10% | ?
COc1ccc(-c2noc(CSc3nnc(-c4ccncc4)n3-c3cccc(C)c3)n2)cc1OC | 79µM* | ?
SMILES | UDG counterscr | AID inhibitor
CCCn1cc(S(=O)(=O)c2ccc(C)cc2)c(=O)c2cc(OC)c(OC)cc21 | -6% | i
Cc1ccc(-n2c(SCc3nc(-c4ccc(Cl)cc4)no3)nnc2-c2ccncc2)cc1 | ? | 35µM*
COc1ccccc1/C=C(/C#N)C(=O)c1c(Cl)cccc1Cl | -9% | i
Cc1cccc(NC(=O)Cn2c(=O)oc3cc(S(=O)(=O)N4CCCCCC4)ccc32)c1 | -12% | i
COc1ccc(S(=O)(=O)N(CC(=O)Nc2cccc(C(F)(F)F)c2)c2ccc(C)cc2)cc1 | -11% | 25µM*
S=C(NCCSc1ccc(Cl)cc1)Nc1ccccc1 | -15% | i
Nc1ccc(NS(=O)(=O)c2cccc(Cl)c2Cl)cc1[N+](=O)[O-] | 11% | i
Cc1ccc(Cl)cc1N1CCN(C(=O)C2CCN(Cc3nc(-c4ccc(Cl)cc4)oc3C)CC2)CC1 | 89µM* | ?
CC(C)CN(CC(C)C)CC(O)Cn1cc(/C=C/C(=O)c2ccccc2)c2ccccc21 (stereo unspecified) | -16% | ?
COc1ccc(NC(=O)CSc2nc3ccccc3nc2N2CCOCC2)c(OC)c1 | -8% | ?
CCCCCC[N+](C)(C)CCCCCCCCCC[N+](C)(C)CCCCCC | -6% | i
CC(O)CNc1nc(-c2ccco2)c2c(c1C#N)CCCC2 (stereo unspecified) | -9% | i
CCOC(=O)c1c(-c2ccc(OC)cc2)oc2ccc(OCc3ccc(F)cc3F)cc12 | -5%[57.5 µM] | i
O=C(O)CC(NC(=O)c1ccccc1F)c1ccc(OC2CCCC2)cc1 (stereo unspecified) | -4% | i

Screens (PubChem)
